According to PubChem BioAssay (NCATS):
Inconclusive results are not listed. A call without a number means that no potency is given here. Calls of active or inactive are those of the source. Calls come from the whole dose curve; as a rule, active = well fitted inhibition curve with a large enough effect; inconclusive = small, poorly fitted or top-dose-only effect; inactive = no such curve, though single readings can be large or run the other way. Starred links: 1 amine or outer side, 2 acyl side, 3 side chain; linkers in the order of their positions; H or OH if unused. Positions of bridges follow the written chain, without caps; N, C: chain ends. Non-standard residues stand in square brackets, D forms with d. Residues, ends and D or L forms follow the SMILES beside them. ξ: configuration not given here. *: point of attachment. X3 = C[C@@H](Oc1ccc([C@H](N[*:1])C(=O)[*:2])cc1)[C@]1(/C=C\C(=O)[*:3])CO1; d(aIle) = CC[C@H](C)[C@@H](N)C(=O)O; X2 = CC(C)[C@@H](O)C(C)C(=O)*; ξNMeF = CNC(Cc1ccccc1)C(=O)O; ξT = CC(O)C(N)C(=O)O; ξS = NC(CO)C(=O)O
Potency is the fitted concentration of half-maximal effect.

The molecules below were run against Nuclear receptor subfamily 1 group I member 3 (Homo sapiens) (UniProt Q14994) (assay: qHTS for Constitutive Androstane Receptor (CAR) Antagonist screened against the NCATS CANVASS Library (AID 1347372)). Conditions: HepG2-hCAR-CYP2B6 luciferase, CITCO-stimulated antagonist mode; series mostly up to 46.1 µM.
Chain of Nuclear receptor subfamily 1 group I member 3 (Homo sapiens) (Q14994 whole entry, looked up): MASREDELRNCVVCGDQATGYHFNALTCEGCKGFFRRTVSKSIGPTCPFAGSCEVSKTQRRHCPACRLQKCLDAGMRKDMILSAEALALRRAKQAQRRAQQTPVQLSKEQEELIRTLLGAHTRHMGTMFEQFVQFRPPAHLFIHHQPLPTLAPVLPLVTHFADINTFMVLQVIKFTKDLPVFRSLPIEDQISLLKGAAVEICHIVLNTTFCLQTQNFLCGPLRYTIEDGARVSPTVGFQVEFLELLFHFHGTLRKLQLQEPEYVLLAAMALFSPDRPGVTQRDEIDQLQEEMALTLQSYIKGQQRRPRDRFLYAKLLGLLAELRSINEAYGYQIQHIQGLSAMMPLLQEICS
Text: Natural products and their derivatives continue to be wellsprings of nascent therapeutic potential. However, many laboratories have limited resources for biological evaluation, leaving their previously isolated or synthesized compounds largely or completely untested. To address this issue, the Canvass library of natural products was assembled (https://tripod.nih.gov/canvass), in collaboration with academic and industry researchers, for quantitative high-throughput screening (qHTS) across a diverse set of cell-based and biochemical assays. The pure (>85% purity by liquid chromatography/mass spectrometry [LC/MS]) Canvass library of 346 natural products were submitted by 45 academic laboratories and companies around the world. We collected pure natural products to circumvent deconvolution and structure elucidation due to time and resource limitations. The library was formatted into 1536-well plates and evaluated in 50 qHTS (in an 11-pnt concentration series) bioassays with broad scope of disease-relevant mechanisms. The resulting data set from 50 different assays was then systematically analyzed to identify overall trends and specific natural products with interesting biological activities. Reported herein are the results of each individual qHTS and their corresponding assay protocol. The constitutive androstane receptor (CAR) is a nuclear receptor which regulates multiple drug metabolizing enzymes (DMEs) and transporters. Activating CAR will generally increase the transcription and subsequent translation of CYP2B6 and CYP3A4. These two DMEs represent about 50% of the drug metabolizing potential in the body. […] Recently, there have also been studies performed indicating CARs role in energy metabolism and cancer therapy. Therefore, inducing or inhibiting CAR's activity could have a potential effect on diabetes and/or cancer. National Center for Advancing Translational Sciences (NCATS), Rockville, MD National Institute of Health (NIH), Bethesda, Maryland
Material: A double-stable (hCAR and CYP2B6-2.2kb) transfected cell line, derived from human hepatoma (HepG2) cells, was utilized for the duration of the quantitative high-throughput screens. The HepG2-CYP2B6-hCAR cells suspended in DMEM culture medium supplemented with 10% FBS, 5 ug/mL blasticidin, 0.5 mg/mL geneticin, 100 U/mL penicillin and 100 ug/mL streptomycin. CAR Antagonist assay protocol: 1. In a 1536 well, tissue culture treated white solid bottom plates (Greiner Bio-One North America), 4 uL of engineered HepG2-hCAR-CYP2B6 cell solution (final concentration 2500 cells / well) was dispensed using the Multidrop Combi dispenser (Thermo Fisher Scientific). 2. The assay plates were incubated for 4hr at 37C, 5% CO2 to allow the cells to acclimate and attach. 3. Compounds were pin transferred (~23 nL volume) to the assay plates via Wako Pin-tool (Wako Automation, Richmond VA) equipped with a 1536 pin head. The compounds were transferred to columns 5-48 resulting in a final concentration ranging from 0.6nM to 92uM. 4. One uL of CITCO, was added using a Flying Reagent Dispenser to generate a final concentration of 50 nM CITCO inside each well. 5. The assay plates were incubated at 37C, 5% CO2 for 24hr. 6. To measure cell viability, 1 uL of CellTiter-Fluor (Promega) reagent was then added to the assay plates (column 1-48, rows 1-32). The assay plates were incubated for 1hr at 37C, 5% CO2. 7. A first readout of fluorescence signal was acquired via the ViewLux (PerkinElmer) plate reader using a FITC dichroic mirror, excitation 405/10 nm filter, and emission 540/25 nm filter; and using 65 light energy, 1 second exposure, and 2x binning settings. 8. To measure CAR activation, 4 uL of ONE-Glo reagent (Promega) was added to the assay plates (column 1-48, rows 1-32). The assay plates were further incubated at room temperature for 30 min. 9. A second readout of luminescence signal was acquired via the ViewLux plate reader using a clear emission filter, 10 second exposure, 2x binning settings. […]
`CO[C@@H](/C=C/CC/C=C/C(=O)O)[C@@H](O)[C@H](C)/C=C(\C)[C@H](O)[C@H](C)C(=O)CCCC1CC(=O)NC(=O)C1` was tested, and the Potency was “inactive”.
In the case of `O[C@H]1C=C[C@@]23CCN(Cc4cc5c(cc42)OCO5)[C@@H]3C1`, the Potency is reported as “inactive”.
In the case of `c1ccc2nc3c(cc2c1)[nH]c1ccccc13`, the Potency is reported as “inactive”.
In the case of `COC1=C(C2=C(OC)C(=O)c3cc4c(c(O)c3C2=O)C(=O)O[C@H](C)C4)C(=O)c2c(cc3c(c2O)C(=O)O[C@H](C)C3)C1=O`, the Potency is reported as “inactive”.
`C[C@]12CC(O)C3[C@@H](CC[C@@H]4C[C@@H](O)CC[C@]34CO)[C@@]1(O)CC[C@@H]2C1=CC(=O)OC1` (some centres undefined) was tested, and the Potency was 4.17 µM (active).
In the case of `C[N+](C)(C)CCc1c[nH]c2ccccc12`, the Potency is reported as “inactive”.
For `C=CC(C)(C)[C@@]12C[C@H]3C(=O)N/C(=C/c4cnc[nH]4)C(=O)N3[C@@H]1Nc1ccccc12`, the Potency was 20.9 µM (active).
For `C/C=C1/CN2CC[C@@]34c5ccccc5N(C)[C@@H]3[C@@H]2C[C@@H]1[C@H]4C(=O)OC`, the Potency was “inactive”.
For `CO[C@@]12c3c(C)cc(O)c4c(=O)occ(c34)C(=O)[C@@H]1[C@]13COC(=O)c4c(O)cc(C)c(c41)C(=O)[C@H]2[C@@H]3OC(C)=O`, the Potency was “inactive”.
In the case of `C1=C2CCCN[C@H]2C2CC1[C@H]1CCCCN1C2` (some centres undefined), the Potency is reported as “inactive”.
For `CO[C@H]1[C@H](O[C@H]2CC[C@]3(C=O)[C@H]4CC[C@]5(C)[C@@H](C6=CC(=O)OC6)CC[C@]5(O)[C@@H]4CC[C@]3(O)C2)O[C@H](C)[C@H](O)[C@@H]1OC`, the Potency was 0.295 µM (active).
In the case of `CCCCC1CC[C@H]2CCCC(CCC)N12` (some centres undefined), the Potency is reported as “inactive”.
`CC(C)CC1C(=O)O[C@H](C(C)C)C(=O)N(C)C(CC(C)C)C(=O)O[C@@H](C(C)C)C(=O)N(C)C(CC(C)C)C(=O)O[C@H](C(C)C)C(=O)N(C)C(CC(C)C)C(=O)O[C@@H](C(C)C)C(=O)N1C` (some centres undefined) was tested, and the Potency was 20.9 µM (active).
`C=CC(C)(C)[C@@]12C[C@H]3C(=O)N/C(=C\c4cnc[nH]4)C(=O)N3[C@@H]1Nc1ccccc12` was tested, and the Potency was “inactive”.
With `C/C=C/[C@@H]1[C@H]2C[C@@H](C)CC[C@@H]2C(C)=C[C@H]1C(=O)c1c(O)c(-c2ccc(O)cc2)c[nH]c1=O` the Potency was “inactive”.
With `CC[C@H](C)[C@H]1NC(=O)[C@@H](NC(=O)C(C)[C@H](O)C(C)C)[C@@H](C)OC(=O)C2COC(=O)CNC(=O)/C=C\[C@]3(CO3)[C@@H](C)Oc3ccc(cc3)[C@H](NC1=O)C(=O)N(C)C(Cc1ccccc1)C(=O)NC(C(C)O)C(=O)N2` (some centres undefined) (X2-T[d(aIle)][X3][ξNMeF][ξT][ξS]; ester 1-C; linker 3-6 via G) the Potency was “inactive”.
With `CO[C@H]1C[C@H](O[C@H]2[C@@H](O)C[C@H](O[C@H]3CC[C@]4(C=O)[C@H]5CC[C@]6(C)C(C7=CC(=O)OC7)CC[C@]6(O)[C@@H]5CC[C@]4(O)C3)O[C@@H]2C)O[C@H](C)[C@H]1O[C@H]1C[C@@H](OC)[C@@H](O[C@@H]2O[C@H](CO)[C@@H](O)[C@H](O)[C@H]2O)[C@@H](C)O1` (some centres undefined) the Potency was 0.417 µM (active).
In the case of `C=C[C@H]1CN2CCc3c([nH]c4cccc(OC)c34)[C@@H]2C[C@@H]1/C(=C\OC)C(=O)OC`, the Potency is reported as “inactive”.
`CO[C@H]([C@@H](C)[C@H]1O[C@]1(C)C[C@H](C)/C=C/C=C(\C)[C@H]1O[C@@H](CC(=O)O)CC[C@@H]1C)[C@@H](C)O` was tested, and the Potency was “inactive”.
With `C[C@]12CCC3[C@@H](CC[C@@H]4C[C@@H](O)CC[C@]34CO)[C@@]1(O)CC[C@@H]2C1=CC(=O)OC1` (some centres undefined) the Potency was 4.17 µM (active).
`CC[C@]12C=CCN3CC[C@]4(C(=C(C(=O)OC)C1)Nc1ccccc14)[C@@H]32` was tested, and the Potency was “inactive”.
For `C/C(=C\[C@H](C)C(=O)C[C@H](O)CC1CC(=O)NC(=O)C1)[C@@H]1OC(=O)/C=C/CC/C=C/C=C/[C@@H]1C`, the Potency was 0.741 µM (active).
For `CCCC[C@@H](C)/C=C1/CN2CCC[C@H]2[C@@](C)(O)[C@@H]1O`, the Potency was “inactive”.
With `C/C=C(\C)C(=O)O[C@@H]1[C@@H](O)[C@@H]2O[C@H]3[C@H](O[C@@H](CCCCC)CCCCCCC(=O)CCC(=O)OC[C@@H](O2)[C@H]1OC(=O)/C=C/c1ccccc1)O[C@H](C)[C@H](OC(C)=O)[C@@H]3O` the Potency was 0.0524 µM (active).
For `CC[C@H]1CN2CCc3c([nH]c4cccc(OC)c34)[C@@H]2C[C@@H]1/C(=C\OC)C(=O)OC`, the Potency was “inactive”.
`CC[C@@H]1CN2CCc3c([nH]c4cccc(OC)c34)[C@@H]2C[C@@H]1/C(=C\OC)C(=O)OC` was tested, and the Potency was “inactive”.
For `COC1C(O)C(C)OC(OC2C(Oc3cccc4c(O)c5c(=O)oc6ccc(C)c7c(=O)oc(c34)c5c67)OC(C)C(O)C2O)C1O` (centres undefined), the Potency was 11.7 µM (active).
`CCCC[C@@H]1CC[C@H]2CCCC(CCCO)N12` (some centres undefined) was tested, and the Potency was “inactive”.
With `C[C@]12CC(O)C3[C@@H](CCC4C[C@@H](O)CC[C@@]43CO)[C@@]1(O)CC[C@@H]2C1=CC(=O)OC1` (some centres undefined) the Potency was 10.5 µM (active).
